Experimental findings from PubChem BioAssay (NCI) are described below.

SMILES strings stand for the structures. The panel holds about 79,000 compounds, 15% with a hit somewhere; the sample as a whole holds those more often. A number with no mark means an inactive call. Activity calls are given as the source filed them. No stated cut-off is given here; in the data, active means growth inhibition above about 70%; inactive means the rest.

Experiment [1] can be described thus: NCI Yeast Anticancer Drug Screen. Data for the rad50 strain (AID 155).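 Further: 0% = growth of vehicle-only cultures of the same strain.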 The conditions noted are these: S. cerevisiae rad50 strain growth inhibition; at 50.0 µM; hits give high values. The essentials:
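A DNA repair-deficient yeast mutant serves as the test organism; compound-induced growth inhibition is calculated against vehicle-treated cells.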

Experiment [2] in a line: NCI Yeast Anticancer Drug Screen. Data for the mec2-1 strain (AID 157). To be noted: S. cerevisiae mec2-1 strain, at 50.0 µM, hits give high values. In outline: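 Growth inhibition is read against vehicle-treated controls after compound exposure of the mec2-1 yeast strain, which is defective in DNA damage repair or cell cycle control.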
Experiment [3] is described as follows: NCI Yeast Anticancer Drug Screen. Data for the sgs1 mgt1 strain (AID 161).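 Further: 0% = growth of cultures given vehicle only.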 The conditions noted are these: S. cerevisiae sgs1 mgt1 strain, at 50.0 µM, hits give high values. In outline:
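Growth of a repair-deficient yeast mutant was monitored after compound treatment and expressed as inhibition relative to vehicle-treated cultures.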

Experiment [4] can be described thus: NCI Yeast Anticancer Drug Screen. Data for the cln2 rad14 strain (AID 165).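 Further: 0% = growth equal to vehicle treated cultures.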 The conditions noted are these: S. cerevisiae cln2 rad14 strain, at 50.0 µM, hits give high values. In outline: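 Growth inhibition, relative to vehicle-treated controls, is the read-out. The test organism is a yeast strain with defined genetic alterations, cln2 rad14.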
The nature of experiment [5]: NCI Yeast Anticancer Drug Screen. Data for the bub3 strain (AID 167). The conditions noted are these: S. cerevisiae bub3 mutant strain, at 50.0 µM, hits give high values. The essentials: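 Inhibition values come from growth of compound-treated mutant yeast normalised to vehicle-treated controls.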
Experiment [6] can be described thus: NCI Yeast Anticancer Drug Screen. Data for the mlh1 rad18 strain (AID 175). The conditions noted are these: S. cerevisiae mlh1 rad18 strain growth inhibition; at 50.0 µM; hits give high values. The essentials: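 Cells of a genetically altered yeast strain, deficient in DNA damage repair, were treated with compound. Their growth was then compared with that of vehicle-treated cultures to give inhibition.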

As to `CSc1ccc(OC(=O)NC2CCCCC2)cc1C`, the growth inhibition in experiment [1] was 7.5%; in experiment [2] it was 22.4%; in experiment [3] it was 13.6%; in experiment [4], 6.25%; in experiment [5], 28.6%; in experiment [6], 14.8%.
`OCc1ccc(Cl)cc1Cl`: the growth inhibition in experiment [1] was 6.55%; in experiment [2] it was -0.25%; in experiment [3], -11.4%; in experiment [4], 10.3%; in experiment [5], -51.1%; in experiment [6], -27.9%.
Turning to `O=C(Nc1nncs1)c1cccs1`, the growth inhibition in experiment [1] was -13.8%; in experiment [2], -6.45%; in experiment [3] it was -5.6%; in experiment [4], 3.35%; in experiment [5], -11.2%; in experiment [6], -27.5%.
For `Cc1cccc2sc(=S)[nH]c12`, the growth inhibition in experiment [1] is 35%; in experiment [2], 18.6%; in experiment [3], 28.9%; in experiment [4] it was 19.9%; in experiment [5], 29.8%; in experiment [6] it was 30.6%.
Take `O=c1[nH]cc(F)c(=S)[nH]1`: the growth inhibition in experiment [1] was -9.85%; in experiment [2], -16.5%; in experiment [3], -5.9%; in experiment [4], -16.4%; in experiment [5] it was 6.2%; in experiment [6] it was -23.9%.
`O=S1(=O)C2C=CCC1C(Cl)CC2` (stereo unspecified): the growth inhibition in experiment [1] is -7.7%; in experiment [2], 29.9%; in experiment [3], 36%; in experiment [4], -24.4%; in experiment [5], 24.9%; in experiment [6] it was -5.25%.
Regarding `CC(=O)CC(=O)N1CCN(C(=O)CC(C)=O)C(C)C1` (stereo unspecified), the growth inhibition in experiment [1] was -7.95%; in experiment [2] it was -58.5%; in experiment [3] it was 6.05%; in experiment [4], 1.8%; in experiment [5], -11.7%; in experiment [6], -6.75%.
Turning to `CCCCCCCCCCNC(=O)CCC(NC(=O)c1ccc(N(C)Cc2cnc3nc(N)nc(N)c3n2)cc1)C(=O)NCCCCCCCCCC` (stereo unspecified), the growth inhibition in experiment [1] was 5.7%; in experiment [2], 3.35%; in experiment [3], -4.15%; in experiment [4] it was 6.1%; in experiment [5], -13.2%; in experiment [6] it was -3.65%.
Consider `COC(=O)c1ccc(C(=O)OC)c2nn3c(N)nnc3nc12`, for which the growth inhibition was 8.85% in experiment [1]; 15% in experiment [2]; 7.55% in experiment [3]; -12.4% in experiment [4]; 9.15% in experiment [5]; 2.9% in experiment [6].
As for `CC(C)CC1OCC(C)(C)C(C(C)C)O1` (stereo unspecified), the growth inhibition in experiment [1] was -8%; in experiment [2] it was -6.1%; in experiment [3] it was -17.4%; in experiment [4], 2%; in experiment [5], -0.4%; in experiment [6], 0.4%.
Take `COC(=O)c1ccccc1NCc1cc(Cl)ccc1O`: the growth inhibition in experiment [1] is 96.2% (active); in experiment [2], 97.3% (active); in experiment [3], 96.7% (active); in experiment [4], 92.8% (active); in experiment [5], 95.8% (active); in experiment [6], 94.9% (active).
`CC(C)=CCC(OC(=O)C=C(C)C)c1cc(O)c2c(O)ccc(O)c2c1O.[Mn]` (stereo unspecified): the growth inhibition in experiment [1] is 36.1%; in experiment [2], 47.2%; in experiment [3], 25.4%; in experiment [4], 54.1%; in experiment [5], 46%; in experiment [6], 87.3% (active).
With `NNC(=O)C(CSC(c1ccccc1)(c1ccccc1)c1ccccc1)NC(=O)OCc1ccccc1` (stereo unspecified), the growth inhibition in experiment [1] was 87.1% (active); in experiment [2], 86% (active); in experiment [3] it was 94.8% (active); in experiment [4], 83.6% (active); in experiment [5], 89% (active); in experiment [6] it was 95.2% (active).
As to `COC(=O)/C=C(\C(=O)c1ccccc1)c1ccccc1`, the growth inhibition is 6.05% in experiment [1]; 4.25% in experiment [2]; -4.1% in experiment [3]; 8.95% in experiment [4]; 0.3% in experiment [5]; 11.9% in experiment [6].
Take `NNC(=O)c1oc2ccccc2c1CN(CCO)CCO`: the growth inhibition in experiment [1] is 3.75%; in experiment [2], -2.4%; in experiment [3] it was 3.45%; in experiment [4], -2.45%; in experiment [5], -1.15%; in experiment [6], -5.1%.
In the case of `NS(=O)(=O)c1cc(C(=O)O)c(O)c2ccccc12`, the growth inhibition in experiment [1] is 9.85%; in experiment [2], 3.3%; in experiment [3], 1.15%; in experiment [4], -23.8%; in experiment [5], 6.6%; in experiment [6], 15.6%.
On to `O=S1(=O)OCCOS(=O)(=O)C1I`, for which the growth inhibition in experiment [1] was -8.1%; in experiment [2] it was -30.2%; in experiment [3], -12.4%; in experiment [4], 11.3%; in experiment [5] it was -21.5%; in experiment [6], -29.6%.
With `COc1cc(C(CC#N)CC#N)cc(OC)c1OC`, the growth inhibition in experiment [1] is -3.4%; in experiment [2] it was -15.8%; in experiment [3], 25.8%; in experiment [4], 6.45%; in experiment [5], 8.95%; in experiment [6] it was 8%.
`C[N+]1(CC(O)c2ccccc2)CCCC1` (stereo unspecified): the growth inhibition in experiment [1] is 3.55%; in experiment [2], 13.3%; in experiment [3] it was -0.25%; in experiment [4], 32.6%; in experiment [5], 6.3%; in experiment [6], -10.8%.
As to `CCCCCCSc1n[nH]c(=S)s1`, the growth inhibition is -4.25% in experiment [1]; 9.55% in experiment [2]; 18.4% in experiment [3]; 24.6% in experiment [4]; -5.2% in experiment [5]; 13.4% in experiment [6].
Regarding `COc1nc(OC)c2[nH]cnc2n1`, the growth inhibition in experiment [1] is 17.6%; in experiment [2], 15.3%; in experiment [3] it was 13.1%; in experiment [4] it was -38.7%; in experiment [5] it was -1.35%; in experiment [6], 14.7%.
